AC50 data for 34 molecules are collected here from publication PMC6792352, “Limited Chemical Structural Diversity Found to Modulate Thyroid Hormone Receptor in the Tox21 Chemical Library” (Environmental Health Perspectives, 2019).

Counter-ions that a name gives are not always drawn.

The test system of this experiment is thyroid hormone receptor (endogenous TRα and TRβ). Details: species or system GH3-TRE-Luc (rat pituitary); GH3-TRE-Luc luciferase reporter, antagonist mode against 1 nM T3, loss of signal, qHTS. Conditions: read-out: Average AC50 (uM) GH3-TRE-Antag, antagonist mode, 1 nM T3, no GH3 cytotoxicity hit.
Regarding `CCC(COC(=O)c1cc(OC)c(OC)c(OC)c1)(c1ccccc1)N(C)C` (stereo not shown) [Trimebutine maleate], the AC50 came out at 16.3 µM.

Turning to `C=CC(C)(CCC=C(C)C)OC(=O)/C=C/c1ccccc1` (stereo not shown) [Linalyl cinnamate], the concentration at half-maximal activity (AC50) is 73.9 µM.

As for `COC(=O)N(C(=O)N1CO[C@@]2(C(=O)OC)Cc3cc(Cl)ccc3C2=N1)c1ccc(OC(F)(F)F)cc1` [Indoxacarb], the half-maximal activity concentration (AC50) was 9.12 µM.

As to `O=C(O)[C@@H]1[C@H](C(=O)O)[C@H]2CC[C@@H]1O2` [Endothal], the concentration at half-maximal activity (AC50) stood at 77.2 µM.

For `CSC1=N[C@@](C)(c2ccccc2)C(=O)N1Nc1ccccc1` [Fenamidone], the AC50 was 6.3 µM.

In the case of `CC(Cc1ccccc1)(NC(=O)CN)c1ccccc1` (stereo not shown) [Remacemide hydrochloride], the AC50 was 21.8 µM.

On to `CNC(=S)NC` [N,N'-Dimethylthiourea], for which the AC50 is 72 µM.

Turning to `N#CC(c1ccc(Cl)cc1)c1c(Cl)cc(-n2ncc(=O)[nH]c2=O)cc1Cl` (stereo not shown) [Diclazuril], the half-maximal activity concentration (AC50) came out at 4.7 µM.

Regarding `C[C@]12C=CC(=O)N[C@@H]1CC[C@@H]1[C@@H]2CC[C@]2(C)[C@@H](C(=O)Nc3cc(C(F)(F)F)ccc3C(F)(F)F)CC[C@@H]12` [Dutasteride], the concentration at half-maximal activity (AC50) was found to be 3.44 µM.

Take `Oc1ccccc1Cc1ccccc1O` [2,2'-Bisphenol F]: the half-maximal activity concentration (AC50) was more than 90 µM.

Regarding `O=C(O)Cn1c(C(=O)Nc2nc(-c3ccccc3Cl)cs2)cc2ccccc21` [Lintitript], the AC50 is more than 50 µM.

`O=C1c2ccccc2C(=O)C1(O)O` [Ninhydrin]: the AC50 is 80 µM.

`CCC(=O)/C=C/c1ccc(OC)cc1` [1-(4-Methoxyphenyl)-1-pentene-3-one]: the AC50 is 79.8 µM.

With `C=C1C[C@H]2[C@@H]3C=C(C)C4=CC(=O)CC[C@]4(C)[C@H]3CC[C@]2(C)[C@@]1(OC(C)=O)C(C)=O` [Melengestrol acetate], the AC50 is 26.6 µM.

`Clc1cc(C(Cl)(Cl)Cl)cnc1Cl` [2,3-Dichloro-5-(trichloromethyl)pyridine]: the AC50 was determined as 40.5 µM.

Regarding `CCCCCc1ccc(C)cc1O` [Amylmetacresol], the half-maximal activity concentration (AC50) amounted to 23.6 µM.

Turning to `O=C1c2ccccc2C(=O)N1CCc1noc(-c2ccc(CN3CCCCCC3)s2)n1` [PharmaGSID_48172], the AC50 stood at 75.2 µM.

Take `Cn1cc(C(=O)[C@@H]2CCc3nc[nH]c3C2)c2ccccc21` [Ramosetron hydrochloride]: the AC50 amounted to 40.9 µM.

Take `NC(=O)C1(N2CCCCC2)CCN(CCCC(=O)c2ccc(F)cc2)CC1` [Pipamperone dihydrochloride]: the AC50 is 25.9 µM.

`CCC(C)(C)c1ccc(O)cc1` [4-(2-Methylbutan-2-yl)phenol]: the AC50 is more than 50 µM.

Regarding `CC(=O)[C@H]1CC[C@H]2[C@@H]3C=CC4=CC(=O)CC[C@@]4(C)[C@@H]3CC[C@]12C` [Dydrogesterone], the concentration at half-maximal activity (AC50) amounted to 9.99 µM.

Regarding `NC(=O)N(O)[C@@H]1COc2cc(OCc3ccccc3)ccc21` [SB202235], the AC50 was 85 µM.

Consider `Oc1ccc(Cc2ccccc2O)cc1` [2-(4-Hydroxybenzyl)phenol], for which the AC50 is 63.8 µM.

For the molecule `c1ccc(P(c2ccccc2)c2ccccc2)cc1` [Triphenylphosphine], the half-maximal activity concentration (AC50) was more than 90 µM.

Turning to `CCOC(CN1CCN(CC(C)C(=O)c2ccccc2)CC1)c1ccccc1` (stereo not shown) [Eprazinone dihydrochloride], the concentration at half-maximal activity (AC50) was 32.1 µM.

`CCOC(=O)OC1=C(c2cc(C)ccc2C)C(=O)N[C@]12CC[C@@H](OC)CC2` [Spirotetramat]: the half-maximal activity concentration (AC50) worked out at 69.7 µM.

As for `NC(=S)NC(N)=S` [2,4-Dithiobiuret], the concentration at half-maximal activity (AC50) was 45 µM.

For the molecule `C/C=C(/CC[C@@H](C)[C@H]1CC[C@H]2C3=CC[C@H]4[C@H](C)[C@@H](O)CC[C@]4(C)[C@H]3CC[C@]12C)C(C)C` [Sitosterol alpha1], the AC50 came out at 40.6 µM.

`C/C(=C\c1csc(C)n1)[C@@H]1C[C@@H]2O[C@]2(C)CCC[C@H](C)[C@H](O)[C@@H](C)C(=O)C(C)(C)[C@@H](O)CC(=O)O1` [Epothilone B]: the half-maximal activity concentration (AC50) came out at 0.0109 µM.

Consider `Cc1c(F)c(F)c(COC(=O)[C@H]2[C@@H](/C=C(\Cl)C(F)(F)F)C2(C)C)c(F)c1F` (racemic) [Tefluthrin], for which the AC50 is 59.6 µM.

With `CCc1c2c(nc3ccc(OC(=O)N4CCC(N5CCCCC5)CC4)cc13)-c1cc3c(c(=O)n1C2)COC(=O)[C@]3(O)CC` [Irinotecan hydrochloride], the concentration at half-maximal activity (AC50) was determined as 19.1 µM.

For `NC1=NCC2c3ccccc3Cc3ccccc3N12` (stereo not shown) [Epinastine hydrochloride], the concentration at half-maximal activity (AC50) amounted to 27.1 µM.

With `CC(C)(C)c1ccc(OC(=O)c2ccccc2O)cc1` [4-tert-Butylphenyl salicylate], the concentration at half-maximal activity (AC50) is more than 90 µM.

For the molecule `O=c1[nH]c(=O)n([C@H]2C[C@H](O)[C@@H](CO)O2)cc1C(F)(F)F` [Trifluridine], the AC50 was 23.4 µM.

One may read the AC50 as the concentration at which the activity in the assay is half-maximal.
